Laboratory results: article PMC7862700, “An all-to-all approach to the identification of sequence-specific readers for epigenetic DNA modifications on cytosine”

Columns and labels:
Assay in all cases: DAPPL (digital affinity profiling via proximity ligation, sequencing); 10 mM Tris-HCl pH 7.5, 50 mM NaCl, 1 mM DTT, 4% glycerol, room temperature, 30 min; GST-TFs on glutathione beads, 16-mer random dsDNA library, 0.1% formaldehyde crosslink after washing; high values mean tight binding
Settings in all cases: protein: recombinant; tags: N-terminal GST; dsDNA, one strand shown
FLI1 = biological target: T1, FLI1 (Homo sapiens, UniProt Q01543 1-452)
T1 sequence: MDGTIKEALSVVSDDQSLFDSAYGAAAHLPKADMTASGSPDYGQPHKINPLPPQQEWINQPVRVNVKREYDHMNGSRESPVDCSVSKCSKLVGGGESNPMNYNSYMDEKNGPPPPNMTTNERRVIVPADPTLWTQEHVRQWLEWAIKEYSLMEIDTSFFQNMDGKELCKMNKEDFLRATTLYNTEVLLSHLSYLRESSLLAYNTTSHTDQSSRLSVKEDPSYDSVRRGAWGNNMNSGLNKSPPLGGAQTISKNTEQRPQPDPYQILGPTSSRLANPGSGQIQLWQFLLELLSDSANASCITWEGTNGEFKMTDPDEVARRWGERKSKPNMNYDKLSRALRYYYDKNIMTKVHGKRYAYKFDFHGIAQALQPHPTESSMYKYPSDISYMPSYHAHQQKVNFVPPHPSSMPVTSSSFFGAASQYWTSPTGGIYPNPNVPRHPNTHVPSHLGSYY
Method in brief: (§1)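 Each value of binding signal is a hexamer's read frequency for a factor divided by the same hexamer's frequency in the tag-only sample. Barcoded, bead-captured GST fusions of human transcription factors made in yeast were pooled with that sample and incubated with 200 nmole of a random double-stranded 16-mer DNA library in Tris/NaCl/DTT/glycerol buffer at room temperature for 30 min. Washing, 0.1% formaldehyde crosslinking, proximity ligation, PCR and Illumina NextSeq500 sequencing followed.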

ELK1 = biological target: T2, ELK1 (Homo sapiens, UniProt P19419 1-428)
T2 sequence: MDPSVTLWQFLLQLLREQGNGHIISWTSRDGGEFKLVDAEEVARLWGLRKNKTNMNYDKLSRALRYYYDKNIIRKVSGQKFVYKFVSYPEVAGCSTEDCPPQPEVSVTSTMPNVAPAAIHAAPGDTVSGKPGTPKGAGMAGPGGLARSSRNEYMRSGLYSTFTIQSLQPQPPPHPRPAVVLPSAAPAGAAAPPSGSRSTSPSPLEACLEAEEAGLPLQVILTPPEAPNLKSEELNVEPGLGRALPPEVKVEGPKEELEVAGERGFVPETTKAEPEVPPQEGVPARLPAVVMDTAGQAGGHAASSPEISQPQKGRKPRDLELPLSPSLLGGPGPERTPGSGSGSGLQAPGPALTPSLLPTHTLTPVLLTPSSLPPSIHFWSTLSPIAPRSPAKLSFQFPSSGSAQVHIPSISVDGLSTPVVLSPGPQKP
Method in brief: as §1

GABPA = biological target: T3, GABPA (Homo sapiens, UniProt Q06546 1-454)
T3 sequence: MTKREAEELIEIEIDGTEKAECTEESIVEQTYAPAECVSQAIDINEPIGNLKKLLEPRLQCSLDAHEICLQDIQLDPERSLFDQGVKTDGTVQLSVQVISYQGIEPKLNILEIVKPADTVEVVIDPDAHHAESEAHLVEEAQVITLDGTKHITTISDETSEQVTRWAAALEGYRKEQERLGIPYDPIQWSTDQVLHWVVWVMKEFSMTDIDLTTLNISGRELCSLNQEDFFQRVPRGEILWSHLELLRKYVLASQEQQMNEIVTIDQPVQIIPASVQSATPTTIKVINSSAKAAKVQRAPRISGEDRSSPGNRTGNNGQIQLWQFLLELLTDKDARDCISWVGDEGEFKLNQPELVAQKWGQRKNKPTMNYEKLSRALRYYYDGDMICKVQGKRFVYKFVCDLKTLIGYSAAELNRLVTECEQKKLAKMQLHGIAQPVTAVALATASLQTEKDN
Method in brief: as §1

ERG = biological target: T4, ERG (Homo sapiens, UniProt P11308 1-479)
T4 sequence: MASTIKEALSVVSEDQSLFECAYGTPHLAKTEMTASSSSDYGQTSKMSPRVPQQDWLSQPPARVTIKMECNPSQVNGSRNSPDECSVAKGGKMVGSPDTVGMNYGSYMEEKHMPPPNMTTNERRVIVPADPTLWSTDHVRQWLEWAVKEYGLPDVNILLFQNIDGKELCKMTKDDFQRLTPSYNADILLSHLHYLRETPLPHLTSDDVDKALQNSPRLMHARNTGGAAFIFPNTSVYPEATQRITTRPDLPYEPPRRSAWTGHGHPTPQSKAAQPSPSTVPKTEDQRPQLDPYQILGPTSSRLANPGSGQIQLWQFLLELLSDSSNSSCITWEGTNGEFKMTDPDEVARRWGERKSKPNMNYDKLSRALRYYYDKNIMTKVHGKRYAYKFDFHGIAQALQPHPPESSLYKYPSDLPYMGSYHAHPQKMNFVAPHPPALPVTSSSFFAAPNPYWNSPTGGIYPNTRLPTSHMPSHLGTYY
Method in brief: as §1

ELF1 = ELF1 (Homo sapiens, UniProt P32519 1-619)
Sequence of ELF1 (P32519 whole entry): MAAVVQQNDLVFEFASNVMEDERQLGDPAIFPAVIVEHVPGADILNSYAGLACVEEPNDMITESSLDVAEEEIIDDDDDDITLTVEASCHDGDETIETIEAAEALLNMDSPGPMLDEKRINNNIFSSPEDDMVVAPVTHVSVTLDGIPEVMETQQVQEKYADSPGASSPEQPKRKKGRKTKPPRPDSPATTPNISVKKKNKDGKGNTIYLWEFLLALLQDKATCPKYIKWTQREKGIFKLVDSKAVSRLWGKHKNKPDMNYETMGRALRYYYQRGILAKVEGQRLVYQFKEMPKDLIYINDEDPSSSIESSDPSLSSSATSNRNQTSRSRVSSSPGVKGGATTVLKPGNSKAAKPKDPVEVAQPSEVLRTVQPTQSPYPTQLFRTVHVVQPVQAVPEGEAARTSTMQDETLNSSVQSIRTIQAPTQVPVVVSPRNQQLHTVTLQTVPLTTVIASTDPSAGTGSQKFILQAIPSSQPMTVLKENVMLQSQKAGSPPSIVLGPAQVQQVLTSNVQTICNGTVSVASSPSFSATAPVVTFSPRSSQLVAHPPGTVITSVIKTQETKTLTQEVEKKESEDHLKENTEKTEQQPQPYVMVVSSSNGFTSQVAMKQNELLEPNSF
Method in brief: as §1

EHF = biological target: T5, EHF (Homo sapiens, UniProt Q9NZC4 1-300)
T5 sequence: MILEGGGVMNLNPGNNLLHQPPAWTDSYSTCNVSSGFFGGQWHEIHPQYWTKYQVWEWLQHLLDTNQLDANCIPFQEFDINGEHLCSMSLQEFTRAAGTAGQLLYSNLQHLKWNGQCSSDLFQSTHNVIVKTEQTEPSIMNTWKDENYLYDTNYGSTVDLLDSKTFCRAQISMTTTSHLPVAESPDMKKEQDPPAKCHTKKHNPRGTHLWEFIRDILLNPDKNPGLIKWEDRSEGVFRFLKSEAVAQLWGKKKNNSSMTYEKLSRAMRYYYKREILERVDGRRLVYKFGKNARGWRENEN
Method in brief: as §1

SPI1 = SPI1 (Homo sapiens, UniProt P17947 1-270)
Method in brief: as §1

SPIB = SPIB (Homo sapiens, UniProt Q01892 1-262)
Sequence of SPIB (Q01892 whole entry): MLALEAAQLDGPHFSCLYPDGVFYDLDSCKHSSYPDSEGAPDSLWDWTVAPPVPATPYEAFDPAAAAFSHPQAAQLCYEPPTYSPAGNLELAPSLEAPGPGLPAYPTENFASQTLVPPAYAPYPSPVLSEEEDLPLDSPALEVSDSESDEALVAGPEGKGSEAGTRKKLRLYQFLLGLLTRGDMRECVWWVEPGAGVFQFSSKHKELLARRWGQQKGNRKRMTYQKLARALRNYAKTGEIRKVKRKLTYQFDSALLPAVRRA
Method in brief: as §1

ELK3 = biological target: T6, ELK3 (Homo sapiens, UniProt P41970 1-407)
T6 sequence: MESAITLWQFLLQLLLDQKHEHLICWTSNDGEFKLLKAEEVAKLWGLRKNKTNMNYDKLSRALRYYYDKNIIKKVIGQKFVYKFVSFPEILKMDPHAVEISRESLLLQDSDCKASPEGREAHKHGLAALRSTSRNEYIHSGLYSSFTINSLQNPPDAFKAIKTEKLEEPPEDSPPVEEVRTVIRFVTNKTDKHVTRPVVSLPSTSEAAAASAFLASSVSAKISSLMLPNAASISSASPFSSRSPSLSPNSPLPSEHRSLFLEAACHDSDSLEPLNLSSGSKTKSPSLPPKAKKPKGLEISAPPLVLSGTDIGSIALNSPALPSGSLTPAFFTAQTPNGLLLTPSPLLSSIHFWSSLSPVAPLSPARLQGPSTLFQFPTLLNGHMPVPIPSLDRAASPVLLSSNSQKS
Method in brief: as §1

ATCCAT
binding signal (FLI1): 1.22 fold enrichment (6-mer frequency, TF over GST control)
binding signal (ELK1): 1.17 fold enrichment (6-mer frequency, TF over GST control)
binding signal (GABPA): 1.16 fold enrichment (6-mer frequency, TF over GST control)
binding signal (ERG): 1.11 fold enrichment (6-mer frequency, TF over GST control)
binding signal (ELF1): 1.14 fold enrichment (6-mer frequency, TF over GST control)
binding signal (EHF): 1.14 fold enrichment (6-mer frequency, TF over GST control)
binding signal (SPI1): 1.07 fold enrichment (6-mer frequency, TF over GST control)
binding signal (SPIB): 1.18 fold enrichment (6-mer frequency, TF over GST control)
binding signal (ELK3): 1.2 fold enrichment (6-mer frequency, TF over GST control)

CTTTGG
binding signal (FLI1): 1.15 fold enrichment (6-mer frequency, TF over GST control)
binding signal (ELK1): 1.12 fold enrichment (6-mer frequency, TF over GST control)
binding signal (GABPA): 1.21 fold enrichment (6-mer frequency, TF over GST control)
binding signal (ERG): 1.07 fold enrichment (6-mer frequency, TF over GST control)
binding signal (ELF1): 1.17 fold enrichment (6-mer frequency, TF over GST control)
binding signal (EHF): 1.11 fold enrichment (6-mer frequency, TF over GST control)
binding signal (SPI1): 1.21 fold enrichment (6-mer frequency, TF over GST control)
binding signal (SPIB): 1.04 fold enrichment (6-mer frequency, TF over GST control)
binding signal (ELK3): 1.13 fold enrichment (6-mer frequency, TF over GST control)

ATCGCC
binding signal (FLI1): 1.28 fold enrichment (6-mer frequency, TF over GST control)
binding signal (ELK1): 1.36 fold enrichment (6-mer frequency, TF over GST control)
binding signal (GABPA): 1.27 fold enrichment (6-mer frequency, TF over GST control)
binding signal (ERG): 1.29 fold enrichment (6-mer frequency, TF over GST control)
binding signal (ELF1): 1.23 fold enrichment (6-mer frequency, TF over GST control)
binding signal (EHF): 1.37 fold enrichment (6-mer frequency, TF over GST control)
binding signal (SPI1): 1.22 fold enrichment (6-mer frequency, TF over GST control)
binding signal (SPIB): 1.29 fold enrichment (6-mer frequency, TF over GST control)
binding signal (ELK3): 1.27 fold enrichment (6-mer frequency, TF over GST control)

CCTTTC
binding signal (FLI1): 1.76 fold enrichment (6-mer frequency, TF over GST control)
binding signal (ELK1): 1.57 fold enrichment (6-mer frequency, TF over GST control)
binding signal (GABPA): 1.61 fold enrichment (6-mer frequency, TF over GST control)
binding signal (ERG): 1.62 fold enrichment (6-mer frequency, TF over GST control)
binding signal (ELF1): 1.57 fold enrichment (6-mer frequency, TF over GST control)
binding signal (EHF): 1.57 fold enrichment (6-mer frequency, TF over GST control)
binding signal (SPI1): 1.64 fold enrichment (6-mer frequency, TF over GST control)
binding signal (SPIB): 1.7 fold enrichment (6-mer frequency, TF over GST control)
binding signal (ELK3): 1.64 fold enrichment (6-mer frequency, TF over GST control)

TTATTG
binding signal (FLI1): 1.24 fold enrichment (6-mer frequency, TF over GST control)
binding signal (ELK1): 1.27 fold enrichment (6-mer frequency, TF over GST control)
binding signal (GABPA): 1.28 fold enrichment (6-mer frequency, TF over GST control)
binding signal (ERG): 1.24 fold enrichment (6-mer frequency, TF over GST control)
binding signal (ELF1): 1.3 fold enrichment (6-mer frequency, TF over GST control)
binding signal (EHF): 1.29 fold enrichment (6-mer frequency, TF over GST control)
binding signal (SPI1): 1.18 fold enrichment (6-mer frequency, TF over GST control)
binding signal (SPIB): 1.31 fold enrichment (6-mer frequency, TF over GST control)
binding signal (ELK3): 1.38 fold enrichment (6-mer frequency, TF over GST control)

TTCCAC
binding signal (FLI1): 1.39 fold enrichment (6-mer frequency, TF over GST control)
binding signal (ELK1): 1.28 fold enrichment (6-mer frequency, TF over GST control)
binding signal (GABPA): 1.38 fold enrichment (6-mer frequency, TF over GST control)
binding signal (ERG): 1.4 fold enrichment (6-mer frequency, TF over GST control)
binding signal (ELF1): 1.45 fold enrichment (6-mer frequency, TF over GST control)
binding signal (EHF): 1.33 fold enrichment (6-mer frequency, TF over GST control)
binding signal (SPI1): 1.42 fold enrichment (6-mer frequency, TF over GST control)
binding signal (SPIB): 1.35 fold enrichment (6-mer frequency, TF over GST control)
binding signal (ELK3): 1.5 fold enrichment (6-mer frequency, TF over GST control)

AAATTT
binding signal (FLI1): 1.31 fold enrichment (6-mer frequency, TF over GST control)
binding signal (ELK1): 1.31 fold enrichment (6-mer frequency, TF over GST control)
binding signal (GABPA): 1.26 fold enrichment (6-mer frequency, TF over GST control)
binding signal (ERG): 1.3 fold enrichment (6-mer frequency, TF over GST control)
binding signal (ELF1): 1.25 fold enrichment (6-mer frequency, TF over GST control)
binding signal (EHF): 1.33 fold enrichment (6-mer frequency, TF over GST control)
binding signal (SPI1): 1.22 fold enrichment (6-mer frequency, TF over GST control)
binding signal (SPIB): 1.45 fold enrichment (6-mer frequency, TF over GST control)
binding signal (ELK3): 1.28 fold enrichment (6-mer frequency, TF over GST control)

GAACCT
binding signal (FLI1): 1.09 fold enrichment (6-mer frequency, TF over GST control)
binding signal (ELK1): 1.27 fold enrichment (6-mer frequency, TF over GST control)
binding signal (GABPA): 1.06 fold enrichment (6-mer frequency, TF over GST control)
binding signal (ERG): 1.09 fold enrichment (6-mer frequency, TF over GST control)
binding signal (ELF1): 1.13 fold enrichment (6-mer frequency, TF over GST control)
binding signal (EHF): 1.15 fold enrichment (6-mer frequency, TF over GST control)
binding signal (SPI1): 1.11 fold enrichment (6-mer frequency, TF over GST control)
binding signal (SPIB): 1.14 fold enrichment (6-mer frequency, TF over GST control)
binding signal (ELK3): 1.18 fold enrichment (6-mer frequency, TF over GST control)
